USP1-UAF1 inh: Inhibitors of USP1/UAF1: Primary Screen | recombinant USP1/UAF1, Ub-Rhodamine cleavage fluorescence | Potency, µM (series often up to 57.1 µM), actives largely listed as inhibitors | 390,000 tested, 0.23% active | AID 743255, 2014; note: nearly all actives have a fitted effect of over 60% in size
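USP1/UAF1 complex at 1 nM was preincubated with compound for 15 min at room temperature, then Ub-Rho substrate (150nM final) was added. Fluorescence (480/540 nm) was read kinetically, 6 reads every 60 seconds.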
EPAC2 agonist: qHTS for Agonist of cAMP-regulated guanine nucleotide exchange factor 4 (EPAC2): primary screen. Potency, µM (doses to about 154 µM), most hits filed as activators. Rap guanine nucleotide exchange factor 4 (Homo sapiens), Q8WZA2. 360,000 tested, 0.079% active. EPAC2 activation, biochemical qHTS; response scale: 100% = 6.5 mM cAMP response; note: nearly all actives have a fitted effect of over 50% in size
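Exchange assay: 100 nM EPAC2 with 250 nM Rap1B-BODIPY-GDP and 50 uM GDP. Fluorescence (ex 480/em 540 nm) read every 5 min for 30 min at room temperature. Data normalized to 6.5 mM cAMP as agonist control.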
EPAC2 antagonist: qHTS for Antagonist of cAMP-regulated guanine nucleotide exchange factor 2 (EPAC2): primary screen; Rap guanine nucleotide exchange factor 4 (Homo sapiens), Q8WZA2; EPAC2 GEF exchange of Rap1B-BODIPY-GDP, fluorescence; Potency, µM (doses to about 114 µM), actives largely listed as inhibitors; 360,000 tested, 0.18% active; AID 720708, 2013; note: nearly all actives have a fitted effect of over 45% in size
EPAC1 antag: qHTS for Antagonist of cAMP-regulated guanine nucleotide exchange factor 3 (EPAC1): primary screen; Rap guanine nucleotide exchange factor 3 (Homo sapiens), O95398; EPAC1 GEF assay, Rap1b-BODIPY-GDP exchange fluorescence; Potency, µM (doses to about 115 µM), usual class: inhibitors; 360,000 tested, 0.14% active; AID 720709, 2013; note: nearly all actives have a fitted effect of over 50% in size
Target sequence (O95398 whole entry, looked up): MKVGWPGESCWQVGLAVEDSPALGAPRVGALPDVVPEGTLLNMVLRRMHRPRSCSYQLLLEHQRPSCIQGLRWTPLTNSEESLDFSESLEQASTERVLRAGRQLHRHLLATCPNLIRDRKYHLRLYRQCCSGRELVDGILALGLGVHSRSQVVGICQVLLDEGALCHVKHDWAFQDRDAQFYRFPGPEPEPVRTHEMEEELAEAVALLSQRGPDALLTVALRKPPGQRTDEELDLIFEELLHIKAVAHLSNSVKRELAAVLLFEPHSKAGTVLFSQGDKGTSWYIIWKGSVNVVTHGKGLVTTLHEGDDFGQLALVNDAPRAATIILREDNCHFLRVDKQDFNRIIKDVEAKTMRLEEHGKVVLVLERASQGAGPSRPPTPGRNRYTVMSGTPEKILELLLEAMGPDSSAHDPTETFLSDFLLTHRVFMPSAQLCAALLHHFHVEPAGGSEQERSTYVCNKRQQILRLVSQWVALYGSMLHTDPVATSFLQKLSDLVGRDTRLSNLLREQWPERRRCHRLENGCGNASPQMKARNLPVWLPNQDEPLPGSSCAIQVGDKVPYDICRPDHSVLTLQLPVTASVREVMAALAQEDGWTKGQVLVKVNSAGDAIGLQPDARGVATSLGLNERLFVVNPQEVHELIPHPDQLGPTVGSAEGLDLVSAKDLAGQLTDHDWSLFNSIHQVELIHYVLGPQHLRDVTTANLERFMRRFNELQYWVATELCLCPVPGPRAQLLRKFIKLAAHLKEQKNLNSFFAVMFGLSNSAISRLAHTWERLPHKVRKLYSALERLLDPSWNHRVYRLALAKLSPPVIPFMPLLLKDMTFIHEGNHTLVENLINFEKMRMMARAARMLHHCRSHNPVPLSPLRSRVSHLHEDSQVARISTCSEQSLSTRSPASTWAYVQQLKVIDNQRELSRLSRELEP
EPAC1 agonist: qHTS for Agonist of cAMP-regulated guanine nucleotide exchange factor 3 (EPAC1): primary screen; Rap guanine nucleotide exchange factor 3 (Homo sapiens), O95398; EPAC1 agonist qHTS, biochemical assay; response scale: 100% = response to 6.5 mM cAMP; Potency, µM (highest dose often 154 µM), most hits filed as activators; 360,000 tested, 0.073% active; note: nearly all actives have a fitted effect of over 60% in size
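Nucleotide exchange by EPAC1 (100 nM) on Rap1B–BODIPY-GDP (250 nM) in the presence of 50 uM GDP is tracked fluorescently at 480/540 nm over 30 min. Signals are normalized to a 6.5 mM cAMP control.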
Numbers stand for hits; n = inactive; u = inconclusive; x = not tested or not shown. Only some compounds are listed: those with a hit (about 0.49% of all), similar ones and a draw of the others. Calls come from the whole dose curve; as a rule, active = well fitted curve in the direction sought with a large enough effect; inconclusive = small, poorly fitted or top-dose-only effect, or another doubt; inactive = no such curve, though single readings can be large; an effect the other way counts as inactive or inconclusive.

SMILES | USP1-UAF1 inh | EPAC2 agonist | EPAC2 antagonist | EPAC1 antag | EPAC1 agonist
CCN(CC)c1ccc2cc(-c3nc(-c4cc(OC)c(OC)c(OC)c4)no3)c(=O)oc2c1 | 40µM | x | x | x | x
CCOc1ccc(N2C(=O)/C(=C/c3ccccc3)N=C2SC)cc1 | n | n | n | n | n
O=C(CSc1nc2cc(Cl)ccc2s1)c1cc2ccccc2o1 | 28µM | n | n | n | n
Cc1[nH]n(-c2ncc(-c3ccc(Cl)cc3)s2)c(=O)c1C(c1ccc(Cl)cc1)C(C#N)C#N (stereo not drawn) | n | n | n | 40µM | n
CC(C)(C)OC(=O)N1CCC(c2c(C(=O)N3CCN(c4ccccn4)CC3)cnn2-c2ccc(F)cc2F)CC1 | n | x | x | x | x
O=c1cc(N2CCN(c3ccc(F)cc3)CC2)[nH]c(=O)n1-c1cccc(Br)c1 | n | x | x | x | x
O=C1CCc2cc(NS(=O)(=O)c3ccc([N+](=O)[O-])cc3)cc3c2N1CC3 | n | n | n | n | 79.4µM
c1ccc(NN(Cc2ccccn2)c2ccccc2)cc1 | n | n | 14µM | n | n
CCOc1ccccc1C=C1SC(=S)NC1=O | u | n | u | u | n
CCc1ccc(C=C2SC(=S)N(CCCC(=O)Nc3ccc(C(=O)O)cc3)C2=O)cc1 | x | n | n | u | n
CCCN1CC=C2C(C#N)=C(N)C(C#N)(C#N)C(c3cccc(OC)c3OC)C2C1 (stereo not drawn) | n | n | 22µM | n | u
Cc1ccc(CNC(=O)c2cccc3c2C(=O)c2ccc(N4CCOCC4)cc2S3(=O)=O)cc1 | u | n | n | n | n
O=C1CCc2cc(NS(=O)(=O)c3ccc([N+](=O)[O-])cc3)cc3c2N1CCC3 | n | n | n | n | n
Cn1cccc1/C=C1\SC(=S)N(NC(=O)c2ccccc2Cl)C1=O | n | n | n | n | n
CCOC(=O)c1c(C)sc(-c2c(-c3ccc4c(c3)OCCO4)[nH]c3c2c(=O)[nH]c(=O)n3C)c1O | 25µM | x | x | x | x
O=C(O)c1ccc(NC2=C/C(=N/S(=O)(=O)c3cccs3)c3ccccc3C2=O)cc1 | 5.01µM | n | u | 50.1µM | n
Cc1ccc(S(=O)(=O)Nc2ccc(N=Nc3ccc(O)cc3)cc2)cc1 | n | n | n | n | n
CN=c1sc2c(n1C)C(=O)c1ccccc1C2=O | 16µM | n | n | n | n
Cc1ccc(CNC(=O)CC(C)CC2=NS(=O)(=O)c3ccccc3N2)cc1 (stereo not drawn) | n | x | x | x | x
CCOC(=O)c1c(C)sc(-c2c(-c3ccc4c(c3)OCCO4)[nH]c3c2c(=O)n(C)c(=O)n3C)c1O | 16µM | x | x | x | x
CCc1nnc(NS(=O)(=O)c2ccc(NCc3cc(Cl)cc(Cl)c3O)cc2)s1 | n | n | 17.8µM | n | n
O=C(NCCc1ccccc1)C(=O)NCC(c1cccnc1)N1CCN(c2ccccc2)CC1 (stereo not drawn) | n | x | x | x | x
O=C(CSc1nnc(-c2cccs2)n1Cc1ccco1)Nc1ccc2c(c1)OCO2 | n | 7.9µM | n | n | n
Cc1ccc(C(=O)Nc2cccc(C(=O)OCc3cc(=O)n4nc(C5CC5)sc4n3)c2)cc1 | n | x | x | x | x
CCN1C(=O)C(Cc2nc3ccccc3c(=O)n2-c2cccc(C)c2)c2ccccc21 (stereo not drawn) | n | x | x | x | x
SMILES | USP1-UAF1 inh | EPAC2 agonist | EPAC2 antagonist | EPAC1 antag | EPAC1 agonist
CS(=O)(=O)c1ccc2c(c1)sc1nc(=O)c(/C=C3/C=CC(=O)C(O)=C3)c(N)n12 | u | n | n | 50µM | n
COc1ccc(OC)c(NC(=O)CSc2nc(O)cc(=O)n2CC(C)C)c1 | n | n | n | 56.2µM | n
Cc1ccc(NC2=CC(=O)C(=O)c3ccccc32)cc1 | 25µM | n | n | n | n
Cc1ccc(NC(=O)C2CCN(S(=O)(=O)c3cccc4nonc34)CC2)c(Cl)c1 | n | x | x | x | x
CCOC(=O)c1c(C)sc(-c2c(-c3cccc(Cl)c3)[nH]c3c2c(=O)n(C)c(=O)n3C)c1O | 16µM | x | x | x | x
Cc1ccsc1C=Nc1ccc(O)cc1 | 2.2µM | n | 50µM | 35µM | n
COc1ccc(Cl)cc1NC(=O)CSC1=Nc2ccccc2C2=NC(CC(=O)NC3CCCCC3)C(=O)N12 (stereo not drawn) | n | x | x | x | x
